# HT1080-NT tox – kills 2HG-producing HT-1080-NT fibrosarcoma cells; HT-1080-NT fibrosarcoma viability, CellTiter-Glo ATP luminescence, 48 h; Potency, µM (highest dose often 46.1 µM), for inactives: at the highest dose activity, negative = less viability, usual class: cytotoxic; actives 1.6% (n = 360,000); AID 686970;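 also: NT is the 2HG producing partner of a matched IDH1 knockdown line; 0% = DMSO-treated cells and -100% = media-only wells without cells; nearly all actives have a fitted effect of over 55% in size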
#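 HT-1080-NT; 750 cells/well; 5% FBS RPMI; 48 h compound, 37 degrees C; CellTiter-Glo luminescence; curve fitting and curve-class assignment.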
# HT1080 IDH1KD tx – kills HT-1080 cells with IDH1 knockdown | Potency, µM (titrated, usually from 46.1 µM), without a hit: at the highest dose activity, negative = toxicity, hits mostly cytotoxic | actives 2% (n = 360,000) | HT-1080 IDH1 knockdown viability, ATP luminescence, 48 h;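 also: 0% = DMSO wells and -100% = cell-free medium wells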
#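 % activity derives from luminescence (CellTiter-Glo), normalised to DMSO and no-cell wells. HT-1080-IDH1KD cells, 750/well, had 48 h compound exposure at 37 °C.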
# KB-3-1 cytotox – kills parental KB-3-1 adenocarcinoma cells | KB-3-1 viability, CellTiter-Glo ATP luminescence, 72 h | Potency, µM (top dose mostly 46.1 µM), actives largely listed as cytotoxic | actives 1.4% (n = 400,000); also: nearly all actives have a fitted effect of over 60% in size
#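 Parental KB-3-1 adenocarcinoma cells in phenol-red-free DMEM with 10% FBS were pin-treated with compounds at several concentrations, incubated 72 h at 37 °C, and viability read by CellTiter-Glo luminescence; concentration-effect curves were fitted after normalization.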
# TDP1 cell noCPT – qHTS for Inhibitors of human tyrosyl-DNA phosphodiesterase 1 (TDP1): qHTS in cells in absence of CPT; actives 15% (n = 420,000); DT40 Tdp1-/- hTDP1 cells, no CPT, ATP luminescence, 48 h; Potency, µM (highest dose often 46.2 µM), for inactives: top-dose activity change, negative = growth inhibition, actives largely listed as inhibitors; AID 686978, 2013; also: nearly all actives have a fitted effect of over 55% in size
#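 Compound effects on proliferation are scored in DT40 Tdp1-/-;hTDP1 cells in the absence of CPT. ATP levels (CellTiter-Glo luminescence) are recorded after a ≥48 hr, 37 °C incubation.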
# KB-V1 cytotox – kills drug-selected multidrug resistant KB-V1 cells; KB-V1 MDR cells viability, CellTiter-Glo, 72 h; Potency, µM (highest dose often 46.1 µM), actives largely listed as cytotoxic; actives 3.4% (n = 400,000); AID 1347076; also: nearly all actives have a fitted effect of over 60% in size
#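 Cytotoxicity toward P-gp-expressing KB-V1 cells was determined as loss of CellTiter-Glo luminescence after 72 h at 37 degrees C. Compounds were tested in quantitative HTS format across a concentration range, with curves fitted to normalized data.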
# DT40 TDP1 CPT – DT40-hTDP1 cell growth loss with CPT; AID 686979; chicken DT40 Tdp1-/-;hTDP1 cells + 20 nM CPT, ATP luminescence, 48 h; actives 12% (n = 420,000); Potency, µM (highest dose often 46.2 µM), for the others: at the highest dose activity change, negative = growth inhibition, actives largely listed as inhibitors; also: nearly all actives have a fitted effect of over 55% in size
#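 Cell growth measured by CellTiter-Glo luminescence after a minimum 48 h, 37 C compound exposure with 20 nM CPT in Tdp1-knockout DT40 cells stably expressing hTDP1, seeded 400/well; qHTS titration format.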
# Starred values were filed as active, the others as inactive; i = inactive; u = inconclusive; x = no result shown; ! = not confirmed by another sample. Most compounds without a hit are left out; they make up all but 19% or so of the library. Calls follow the shape of the dose curve; as a rule, active = well fitted curve in the direction sought with a large enough effect; inconclusive = small, poorly fitted or top-dose-only effect, or another doubt; inactive = no such curve, though single readings can be large; an effect the other way counts as inactive or inconclusive. Unless noted, % is scaled to controls: 0 for no effect and ±100 for the full control effect; potency is read from the fitted curve at half-maximal effect.
SMILES,HT1080-NT tox,HT1080 IDH1KD tx,KB-3-1 cytotox,TDP1 cell noCPT,KB-V1 cytotox,DT40 TDP1 CPT
CCOC(=O)Cn1c(=NC(=O)CC)sc2c(C)cc(C)cc21,20%,7%,i,-6%,i,1%
O=[N+]([O-])c1ccc(Oc2ccc(S(=O)(=O)Nc3ccccc3)cc2)cc1,u,u,u,10µM*,i,u
CCCOc1ccc(C(=O)Nc2cc(-c3nc4cc(C)cc(C)c4o3)ccc2C)cc1,x,x,i,u,i,7%
CCC[C@H]1CN(c2ccccc2)C(=O)[C@@H]1CC(=O)NC,-3%,-1%,i,-14%,i,-8%
COc1ccc(C(=O)n2cc(C(C)=O)c3ccccc32)cc1,u,u,i,15µM*,i,10µM*
N=C(CC(O)COc1ccccc1-c1ccccc1)N1CCCCC1 (configuration not stated),x,x,x,3.3µM*,x,5.2µM*
CCC(=O)N(C)C[C@H]1Oc2cc(-c3cccnc3)ccc2S(=O)(=O)N([C@H](C)CO)C[C@H]1C,-2%,10%,i,-19%,i,-8%
Cc1ccc(-n2c(-c3ccco3)nc3c(cnn3-c3ccccc3Cl)c2=O)cc1,x,x,i,-21%,i,-4%
O=C(NC12CC3CC(CC(C3)C1)C2)N1CCN(c2ccccc2)CC1,-13%,-21%,i,u,i,u
CC(C)(C)C1CCC(OCC(O)CN2CCN(c3ccccc3)CC2)CC1 (configuration not stated),-19%,u,i,u,u,u
CC(C)(C)C(=O)NC(c1ccccc1)c1c(O)ccc2ccccc12 (configuration not stated),21%,13%,i,u,i,u
CC1c2cc3c(cc2CCN1CC(=O)Nc1ccccc1)OCCCO3 (configuration not stated),-28%,-3%,u,23µM*,u,15µM*
O=C(Nc1ccc(F)cc1F)c1ccc(CN2CC(=O)N3CCCCC3C2=O)cc1 (configuration not stated),x,x,i,-24%,i,u
COCCn1c(=O)[nH]c2cc(C(=O)N3CCN(c4cccc(C(F)(F)F)c4)CC3)ccc2c1=O,-16%,1%,i,13µM*,i,21µM*
Cc1cccn2c(=O)c3cc(C(=O)NC4CCCCC4)c(=N)n(CCN4CCOCC4)c3nc12,0%,16%,i,u,i,u
O=C(CCn1c(=O)c2sccc2n(CC(=O)Nc2ccccc2)c1=O)NCc1ccccc1Cl,x,x,i,u,i,u
Cc1nn2c(NCCCn3ccnc3)cc(C(C)C)nc2c1-c1ccccc1,15µM*,u,i,u,u,u
O=C(Nc1cccc(Cl)c1)Nc1nnc(-c2ccncc2)s1,u,10µM*,13µM*,5.8µM*,u,7.3µM*
COc1ccc(CNc2nc(-c3ccco3)nn2C(=O)CC(C)C)cc1,x,x,x,-13%,x,-23%
Cc1cc2c(cc1C)-n1nnnc1C(N1CCN(c3ccccc3F)CC1)C(=O)N2 (configuration not stated),0%,-15%,i,18µM*,u,18µM*
COc1ccc(/C=C2\SC(=S)N(CCCC(=O)NNC(=O)c3ccccc3O)C2=O)cc1,u,-29%,i,8.2µM*,u,u
CCOC(=O)C=C(C(=O)OCC)C(=O)OCC,11%,-1%,i,4.6µM*,u,4.6µM*
COc1ccc(Cc2noc(CN3CCC(c4ccncc4)CC3)n2)cc1OC,-27%,u,u,23µM*,18µM*,21µM*
O=C(CN1C(=O)NC2(CCCC2)C1=O)OCCOc1cccc(Br)c1,-4%,-7%,i,u,i,u
CN(C)c1ccc(C(=O)C(=O)N2CCN(c3ccccc3)CC2)cc1,20%,16%,i,u,i,u
SMILES,HT1080-NT tox,HT1080 IDH1KD tx,KB-3-1 cytotox,TDP1 cell noCPT,KB-V1 cytotox,DT40 TDP1 CPT
Cc1cc(F)ccc1S(=O)(=O)N1CCCOC1CNC(=O)C(=O)NCCc1c[nH]c2ccccc12 (configuration not stated),-2%,-4%,u,u,3.3µM*,16µM*
COc1cc2c(c(OC)c1)C(c1cccc(F)c1F)CC(=O)N2 (configuration not stated),x,x,i,-4%,i,-17%
O=C(COc1ccc(F)cc1)N(c1ccccn1)C1CCCCC1,1%,17%,i,u,21µM*,u
Cn1c(C(=O)N2CCC(C(=O)N3CCOCC3)CC2)cc2sccc21,8%,-4%,i,-5%,i,-6%
CCOC(=O)c1csc(NC(=O)COc2ccc(Cl)cc2Cl)n1,0%,-2%,i,-29%,23µM*,-14%
Cc1ccccc1C(=O)Nc1cccc(NC(=S)NC(=O)c2cccs2)c1,10%,-5%,i,u,i,-28%
Nc1nc2ccccc2cc1C(=O)NCc1ccc(Cl)cc1Cl,u,-26%,u,5.8µM*,i,16µM*
Cc1ccc(NC(=O)Nc2nnc(-c3ccncc3)s2)cc1C,-19%,-2%,u,13µM*,u,21µM*
COc1ccc(F)cc1S(=O)(=O)NCCc1csc(-c2ccc(Cl)cc2)n1,x,x,i,u,i,u
CCN(CCO)CCCC(C)Nc1ccnc2cc(Cl)ccc12 (configuration not stated),x,x,x,4.1µM*!,x,2.6µM*
COC(=O)CSc1nc(NCc2ccccc2)nc(N(C)C)n1,3%,4%,i,-16%,i,-4%
Fc1ccc(-c2csc3ncnc(N4CCc5ccccc5C4)c23)cc1,-5%,-13%,i,u,u,16µM*
O=C(COC(=O)C1=COCCO1)Nc1cc(C(F)(F)F)ccc1Cl,13%,12%,i,-1%,i,-25%
